Data: ChEMBL document CHEMBL4513154, “CO-ADD screening of Jain University (India) compounds”
Results with a measured potency or affinity are listed apart.

Columns and labels:
Staphylococcus aureus = conditions: Concentration 32 ug.mL-1; ASSAY_TEST Inhibition of Bacterial Growth; detection method Absorption (OD600); MEDIA CAMHB; plate type 384well; NBS; CORNING #3640; time 18 hr
Escherichia coli = conditions: Concentration 32 ug.mL-1; ASSAY_TEST Inhibition of Bacterial Growth; detection method Absorption (OD600); MEDIA CAMHB; plate type 384well; NBS; CORNING #3640; time 18 hr

Structure (SMILES) | Inhibition (Staphylococcus aureus) [%] | Inhibition (Escherichia coli) [%]
N#Cc1ccccc1-c1ccc(Cn2c(-c3cscn3)nc3cc(Cl)ccc32)cc1 | -3.28 | -8.05
Nc1nc(Nc2ccccc2)sc1-c1nc2ccccc2c(=O)n1-c1ccc(Cl)cc1 | 3.1 | -14.74
Clc1ccc2nc(-c3cscn3)n(Cc3ccccc3)c2c1 | -8.96 | -8.13
Clc1ccc2c(c1)nc(-c1cscn1)n2Cc1ccccc1 | -3.7 | -7.11
Cn1c(-c2cscn2)nc2cc(Cl)ccc21 | -4.5 | -10.62
N#Cc1ccccc1-c1ccc(Cn2c(-c3cscn3)nc3ccc(Cl)cc32)cc1 | -8.21 | -6.57
CCc1ccc(-n2c(-c3sc(Nc4ccccc4)nc3N)nc3ccccc3c2=O)cc1 | 9.22 | -7.31
Nc1nc(Nc2ccc(Cl)cc2)sc1-c1nc2ccccc2c(=O)n1-c1ccccc1 | 3.07 | -2.8
Clc1cccc2[nH]c(-c3cscn3)nc12 | -11.71 | -6.5
